Reference: paper PMC5913336, “True equilibrium measurement of transcription factor-DNA binding affinities using automated polarization microscopy”

molecular target: Gsc (Drosophila melanogaster, UniProt P54366 267-356); test: FP; 33 mM phosphate pH 7.0, 90 mM NaCl, 0.01% Tween 20, 0.1 mM DTT, 0.5% agarose; room temperature; details: tags: N-GST (pGEX-6P-1, kept); dsDNA, one strand shown
Sequence (P54366 267-356): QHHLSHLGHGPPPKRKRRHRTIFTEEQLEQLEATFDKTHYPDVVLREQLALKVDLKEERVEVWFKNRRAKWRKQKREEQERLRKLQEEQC

Sequence	binding signal	Kd [nM]
AATTAATCAGAT	1.75 Kd / Kd of best base at the position	–
AATTAACCCGAT	13.1 Kd / Kd of best base at the position	–
AATTGATCCGAT	12.6 Kd / Kd of best base at the position	–
AATTAGTCCGAT	10.6 Kd / Kd of best base at the position	–
AATTACTCCGAT	24.4 Kd / Kd of best base at the position	–
AATTAATTCGAT	3.3 Kd / Kd of best base at the position	–
AAATAATCCGAT	4.25 Kd / Kd of best base at the position	–
AATTAATCCGAC	1.04 Kd / Kd of best base at the position	–
AATTAATCCGTT	1.04 Kd / Kd of best base at the position	–
AATTAATCCGAT	–	~3.8
AAGTAATCCGAT	4.46 Kd / Kd of best base at the position	–
AATTAATCCGAG	1.56 Kd / Kd of best base at the position	–
AATTTATCCGAT	12.6 Kd / Kd of best base at the position	–
CATTAATCCGAT	4.41 Kd / Kd of best base at the position	–
AATTAATCCAAT	1.29 Kd / Kd of best base at the position	–
AATTATTCCGAT	24.5 Kd / Kd of best base at the position	–
AACTAATCCGAT	2.52 Kd / Kd of best base at the position	–
AATTAAGCCGAT	4.74 Kd / Kd of best base at the position	–

Sequence	binding signal	Kd [nM]
AATTAATACGAT	9.77 Kd / Kd of best base at the position	–
AATTAATGCGAT	9.37 Kd / Kd of best base at the position	–
AATCAATCCGAT	23.5 Kd / Kd of best base at the position	–
AATTAATCCGGT	1.99 Kd / Kd of best base at the position	–
AATAAATCCGAT	8.9 Kd / Kd of best base at the position	–
ATTTAATCCGAT	3.67 Kd / Kd of best base at the position	–
GATTAATCCGAT	1.37 Kd / Kd of best base at the position	–
AATGAATCCGAT	42.9 Kd / Kd of best base at the position	–
TATTAATCCGAT	2.48 Kd / Kd of best base at the position	–
AATTAATCCCAT	1.16 Kd / Kd of best base at the position	–
AGTTAATCCGAT	4.01 Kd / Kd of best base at the position	–
AATTAATCGGAT	3.62 Kd / Kd of best base at the position	–
AATTAATCTGAT	1.95 Kd / Kd of best base at the position	–
AATTCATCCGAT	36.4 Kd / Kd of best base at the position	–
AATTAATCCGCT	3.18 Kd / Kd of best base at the position	–
AATTAAACCGAT	9.22 Kd / Kd of best base at the position	–
AATTAATCCTAT	2.32 Kd / Kd of best base at the position	–
AATTAATCCGAA	1.15 Kd / Kd of best base at the position	–

molecular target: T1, Optix (Drosophila melanogaster, UniProt Q95RW8 139-229); test: as above; details: tags: N-GST (pGEX-6P-1, kept); dsDNA, one strand shown
T1 sequence: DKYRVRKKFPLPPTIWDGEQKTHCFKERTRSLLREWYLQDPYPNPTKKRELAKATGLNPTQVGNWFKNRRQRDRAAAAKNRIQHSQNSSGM

Sequence	binding signal
AGAGTGATATCT	3.39 Kd / Kd of best base at the position
AGCGTGATAGCT	4.94 Kd / Kd of best base at the position
AGAGTGAAAGCT	1670 Kd / Kd of best base at the position
AGAGTGATAGTT	5.68 Kd / Kd of best base at the position
